Measured values taken from publication PMC4336329 (PLoS ONE, 2015).
The whole screen tested about 310,000 compounds, of which about 14,000 (4.5%) showed an effect of 50% or more. Effects have a minus sign here. The sample as a whole holds a higher share of strong results than the screen did.

Target: human ether-à-go-go-related gene (hERG) potassium channel (human, UniProt Q12809)
Test: primary screen, population patch clamp on CHO cells stably expressing hERG; higher = less effect of the substance
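Note: peak tail current of the secondary pulse compared with the same well before compound.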

Sequence of human ether-à-go-go-related gene (hERG) potassium channel (Q12809 whole entry, looked up): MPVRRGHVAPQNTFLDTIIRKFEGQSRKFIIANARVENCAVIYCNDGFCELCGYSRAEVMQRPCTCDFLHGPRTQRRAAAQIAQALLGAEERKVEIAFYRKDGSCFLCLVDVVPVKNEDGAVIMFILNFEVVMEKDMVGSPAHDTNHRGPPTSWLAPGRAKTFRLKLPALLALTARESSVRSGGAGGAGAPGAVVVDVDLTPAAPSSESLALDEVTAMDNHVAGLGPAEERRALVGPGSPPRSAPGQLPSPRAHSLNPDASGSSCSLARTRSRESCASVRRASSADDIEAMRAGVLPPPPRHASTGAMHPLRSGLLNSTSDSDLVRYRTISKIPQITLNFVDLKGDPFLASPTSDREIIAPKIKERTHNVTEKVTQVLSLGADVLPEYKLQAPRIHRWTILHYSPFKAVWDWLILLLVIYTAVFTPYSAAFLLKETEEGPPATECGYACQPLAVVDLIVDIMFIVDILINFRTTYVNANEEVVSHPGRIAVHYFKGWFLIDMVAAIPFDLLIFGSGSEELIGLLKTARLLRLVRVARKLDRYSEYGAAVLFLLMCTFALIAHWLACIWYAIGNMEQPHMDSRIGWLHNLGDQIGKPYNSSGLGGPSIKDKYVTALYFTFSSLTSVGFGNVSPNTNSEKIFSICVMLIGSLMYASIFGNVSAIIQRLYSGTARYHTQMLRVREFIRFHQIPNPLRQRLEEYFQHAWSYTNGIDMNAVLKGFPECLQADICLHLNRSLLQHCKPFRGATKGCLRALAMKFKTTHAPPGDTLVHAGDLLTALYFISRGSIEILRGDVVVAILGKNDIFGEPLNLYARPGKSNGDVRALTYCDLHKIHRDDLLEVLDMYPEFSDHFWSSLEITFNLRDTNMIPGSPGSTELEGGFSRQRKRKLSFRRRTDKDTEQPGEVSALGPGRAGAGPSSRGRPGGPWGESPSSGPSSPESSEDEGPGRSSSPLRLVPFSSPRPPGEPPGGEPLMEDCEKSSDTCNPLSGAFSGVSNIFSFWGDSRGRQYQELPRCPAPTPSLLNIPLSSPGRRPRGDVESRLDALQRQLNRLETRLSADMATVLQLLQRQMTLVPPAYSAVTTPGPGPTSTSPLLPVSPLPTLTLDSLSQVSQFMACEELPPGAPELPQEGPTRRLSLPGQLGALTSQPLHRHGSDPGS

Structure (SMILES)	hERG current change (%, negative = inhibition) at 10uM [%]
CCN(C(=S)Nc1ccc(C(C)=O)cc1)C1CCCCC1	3.5
O=C(Nc1cc(S(=O)(=O)N2CCCCC2)ccc1N1CCCCC1)c1ccncc1	-52.4
CS(=O)(=O)N(CC(=O)Nc1ccccc1C(=O)NCc1ccco1)c1ccc2c(c1)OCCO2	-5.03
Cc1ccc2c(CC(=O)OC(C)C(=O)Nc3ncc(Cl)cc3Cl)coc2c1 (centres unmarked)	-28.2
Cc1ccc(-n2nnnc2SCC(=O)Nc2cccc(NC(=O)c3ccco3)c2)cc1C	-6.49
COc1ccccc1CNC(=O)CN(C)Cc1ccc(SC)cc1	-50.8
COc1ccccc1NC(=O)c1ccc(-n2cccn2)nc1	3.91
CCCCN=C(NNc1ccc(Br)cc1)C(=O)OCC	3.69
COc1ccc(NC(C)(C)c2nnnn2-c2c(C)cccc2C)cc1	-4.2
COc1ccc(Oc2c(C)oc3c(CN(C)C)c(O)ccc3c2=O)cc1	-1.88
CCOC(=O)C1(Cc2cccc(F)c2)CCN(Cc2ccon2)CC1	3.48
COc1cc2c(cc1O)CC1c3c(cc(O)c(OC)c3-2)CCN1C (centres unmarked)	-59.2
O=S(=O)(NCCC(c1ccc(F)cc1)c1ccco1)c1ccccc1 (centres unmarked)	-7.77
CCOc1cc(CNc2ncn[nH]2)ccc1OCC(=O)NC(C)(C)C	5.22
Cc1cc(Cl)ccc1C1=CC(=O)C[C@H](c2ccc(F)cc2)C1	15.7
NC(=O)COC(=O)c1c2c(nc3ccccc13)CCCCC2	-23.2
COc1cc(O)c(C(CC(=O)N2CCCC2)c2ccc3c(c2)OCO3)c(OC)c1 (centres unmarked)	6.4
CCOc1ccc(S(=O)(=O)N2CCCCC2)cc1NC(=O)CC1OC(=O)c2ccccc21 (centres unmarked)	-31.3
CC1=C(OC(=O)C(C)(C)C)C(C)(C)C(c2ccccc2)OC1=O (centres unmarked)	-13.4
COc1cc2cc(CN(CCCN3CCOCC3)C(=O)Nc3ccc(F)cc3)c(=O)[nH]c2cc1OC	-33.2
CCOc1ccc2nc(CN3CCN(Cc4ccsc4)C(CCO)C3)ccc2c1 (centres unmarked)	-47
Cn1nc(C(C)(C)C)c([N+](=O)[O-])c1C(=O)N1CCOCC1	17.3

Structure (SMILES)	hERG current change (%, negative = inhibition) at 10uM [%]
COc1ccc(N/C(N)=N/c2nc(C)cc(C)n2)c(OC)c1	-26.4
COc1ccc(C(=O)COC(=O)c2ccc3c(c2)OCO3)c(OC)c1	-16.9
O=C1CCCN1CCCNc1ncnc2c1[nH]c1ccc(Cl)cc12	-29.4
COC(=O)C1C(=O)C2=C(CC1C)NC(=O)CC2c1ccc(F)cc1 (centres unmarked)	18.6
CC1(O)CCN2C(=O)CCc3cccc1c32 (centres unmarked)	-9.44
CCOC(=O)c1cnc(SCc2nc(N)nc(Nc3ccccc3OC)n2)nc1N	-2.39
COc1ccc(C)c2sc(N(CCN(C)C)C(=O)c3cccc(N4C(=O)CCC4=O)c3)nc12.Cl	-57.9
O=S(=O)(NCCCc1ccccc1)c1ccc(Br)cc1	-9.3
O=C(COC(=O)c1cccc(S(=O)(=O)N2CCc3ccccc32)c1)NCc1ccco1	21.5
CCn1c2ccccc2c2nnc(SCc3ccccc3)nc21	-3.61
O=C(O)CC1SC(=Nc2cccc(C(F)(F)F)c2)NC1=O (centres unmarked)	5.13
CC(=O)c1ccc(N=Nc2c(C)[nH]n(-c3ccccc3)c2=O)cc1	8.59
CC1CCCC(N2CCN(C(=O)c3cccc(F)c3)CC2)C1.O=C(O)C(=O)O (centres unmarked)	-6.93
S=C(Nc1ccccc1)N1CCOCC1	11.5
O=C(CCC1CCN(C(=O)c2cncs2)CC1)Nc1ccccc1	-4.83
O=C(c1ccc(Cl)cc1)N1CCN(CCOc2ccccc2)CC1	-60.1
COc1ccccc1CCNC(=O)c1cnn2c(C(F)F)cc(C)nc12	-33.6
CCOc1ccc(-n2c(-c3ccc(Br)cc3)c[n+]3c2CCCCC3)cc1.[Br-]	-77.7
O=C(c1ccco1)N1CCN(Cc2c(F)cccc2Cl)CC1	-9.87
O=Cc1cccc(Oc2ccc([N+](=O)[O-])cc2[N+](=O)[O-])c1	-55
CN1CCN(CCCC(=O)c2ccc(C3CCCC3)cc2)CC1.Cl.O	-50
Cc1ccc(C(=O)c2ccccc2C(=O)O)s1	-1.28
